Source: PubChem BioAssay AID1619 (SRMLSC, 2009)
Screen size: about 220,000 compounds; about 830 (0.38%) were called active.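 Rule for the calls: active = compound inhibiting the enzyme by more than half at any dose during confirmatory dose-response retesting; inconclusive = strong single-dose inhibitors picked by rank but not retested; inactive = the rest.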 Not all results are given here. Potency and affinity values are given separately.

What follows are compounds tested against Leucine aminopeptidase (Plasmodium falciparum (isolate 3D7)) (UniProt Q8IL11) (assay: P. falciparum M17LAP inhibitors, primary screen, biochemical, fluorogenic H-Leu-NHMec substrate, 1536-well (AID 1619;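 note: plate controls were full reaction with DMSO carrier for no effect and no enzyme background for full effect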)). Settings: recombinant M17LAP, H-Leu-NHMec fluorogenic kinetic assay; at 30 µM; stronger effect = higher value.
Sequence of Leucine aminopeptidase (Plasmodium falciparum (isolate 3D7)) (Q8IL11 whole entry, looked up): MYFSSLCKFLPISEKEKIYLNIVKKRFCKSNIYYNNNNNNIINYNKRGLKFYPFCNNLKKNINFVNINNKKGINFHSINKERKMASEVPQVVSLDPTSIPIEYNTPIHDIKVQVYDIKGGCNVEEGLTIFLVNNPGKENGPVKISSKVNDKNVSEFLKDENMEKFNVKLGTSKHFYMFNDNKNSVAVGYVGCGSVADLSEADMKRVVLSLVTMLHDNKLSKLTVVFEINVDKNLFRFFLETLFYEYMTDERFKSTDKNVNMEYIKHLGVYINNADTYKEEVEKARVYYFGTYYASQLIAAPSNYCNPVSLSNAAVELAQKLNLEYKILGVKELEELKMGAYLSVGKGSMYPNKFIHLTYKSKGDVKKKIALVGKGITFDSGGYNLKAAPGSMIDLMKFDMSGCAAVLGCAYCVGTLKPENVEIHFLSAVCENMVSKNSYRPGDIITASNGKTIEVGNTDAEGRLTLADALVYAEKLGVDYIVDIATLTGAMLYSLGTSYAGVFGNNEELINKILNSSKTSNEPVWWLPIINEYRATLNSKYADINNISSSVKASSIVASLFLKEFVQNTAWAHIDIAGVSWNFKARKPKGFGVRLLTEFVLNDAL

inhibition, inactive:
COCCNc1nc2nonc2nc1N1C[C@H]2CC[C@H]1C2 8.08%
COc1ccc(N2CCN(CCCNC(=O)C3(S(=O)(=O)c4ccc(Cl)cc4)CC3)CC2)cc1 16%
COc1cc(NC(=O)CN2CCN(Cc3ccc4c(c3)OCO4)CC2)cc(OC)c1 19.9%
Cc1ccc(NC(=O)C2CCCCC2C(=O)O)cc1Cl (configuration not stated) 77.4%
O=C(Nc1ccc2c(c1)CCC2)C1CCCO1 (configuration not stated) 6.84%
O=C(O)C1CCCCC1C(=O)Nc1ccc(Cl)cc1 (configuration not stated) 54.6%
Cc1ccc(NC(=O)C2CCCCC2C(=O)O)cc1C (configuration not stated) 16.6%
O=C(NNC(=O)C1CC=CCC1C(=O)O)c1ccc(Cl)cc1 (configuration not stated) 7.35%
Cc1onc(-c2ccccc2Cl)c1C(=O)Nc1ccccc1C(=O)NC(C)C 9.44%
COc1cc(C(=O)NC(C)c2cnn(-c3ccccc3C)c2C)cc(OC)c1OC (configuration not stated) 5.89%
COC(=O)c1c(NC(=O)CSc2ncnc3[nH]ncc23)sc2c1CCC2 33%
CN(C)S(=O)(=O)c1cccc(CSc2cccc[n+]2[O-])c1 -1.76%
Cc1ccc2cc(CCNC(=O)C(=O)c3c[nH]c4ccccc34)c(=O)[nH]c2c1 -4.94%
COC(=O)c1cc(Cl)c(NC(=O)c2cc3ccccc3o2)cc1OC -2.34%
O=C(c1ccc(Br)cc1)c1cc(-c2ccccn2)c(N2CCOCC2)s1 5.58%
Cc1csc2c(SCC(=O)NNS(=O)(=O)c3cccc(C(F)(F)F)c3)ncnc12 -12.4%
CC1(OC(=O)C2CCCC2)C(=O)C=C2C=C(c3ccsc3)N(c3ccccc3)C=C2C1=O (configuration not stated) -5.77%
O=C(OCCN1C(=O)c2ccccc2C1=O)c1ccco1 15.3%
Cc1ccc(NC(=O)Nc2ccc(C(=O)N3CCOCC3)cc2)cc1 41%
COc1ccc(NC(=O)Nc2ccc(C(=O)N3CCOCC3)cc2)c(OC)c1 -5.93%
CCN1CCN(Cc2ccc(NC(=O)Nc3ccccc3)cc2)CC1 50.7%
CCN1CCN(Cc2ccc(NC(=O)Nc3ccccc3OC)cc2)CC1 -5.76%
CC(=O)Nc1cccc(C(=O)/C=C/c2ccco2)c1 17.6%
O=C(O)c1ccccc1/C=N/N1CCN(C2c3ccccc3-c3ccccc32)CC1 -1.62%
Brc1ccc(C2=Nn3c(nnc3-c3n[nH]c4c3CCC4)SC2)cc1 6.03%
CCn1c(O)c(N=N)c2ccccc21 12.4%
O=C(N/N=C/c1coc2ccccc2c1=O)c1ccccc1 11.9%
O=C(N/N=C/c1coc2ccccc2c1=O)c1cc(O)cc(O)c1 29.1%
Cc1c(C(=O)N2CCCC2)sc(NC(=O)c2cccc(Cl)c2)c1C#N 18.9%
Cc1ccc(SCC(=O)NCCC2=CCCCC2)cc1 -5.26%
O=C(CSc1ncccn1)NCc1ccc(F)cc1 2.25%
O=C(COC(=O)c1cccnc1SCC(=O)NCc1ccccc1)NCc1ccccc1 5.78%
O=C(CSc1ccccc1C(=O)O)NCc1ccco1 16.5%
O=C(COC(=O)c1cccnc1Cl)NCCC1=CCCCC1 3.53%
O=C(CSc1ccccc1C(=O)O)NCc1ccccc1 17.3%
Cc1cccc2cc(C(c3nnnn3Cc3ccccc3)N3CCN(c4ccccc4)CC3)c(=O)[nH]c12 (configuration not stated) 2.86%
COc1ccc(N2C(=O)CC(SCCc3nc4ccccc4[nH]3)C2=O)cc1 (configuration not stated) 5.58%
CC1=C(C(=O)NCc2ccccc2)C(c2cccs2)n2ncnc2N1 (configuration not stated) -3.95%
O=C(NNC(=S)Nc1ccccc1)Nc1ccccc1 9.53%
N#C/C(=C\c1ccc(N2CCOCC2)o1)C(=O)NCC1CCCO1 (configuration not stated) 51%
N#C/C(=C\c1ccc(N2CCOCC2)o1)C(=O)NCCc1ccccc1 10.1%
N#C/C(=C\c1ccc(N2CCOCC2)o1)C(=O)Nc1ccc(O)cc1 43.7%
N#C/C(=C/c1ccc(N2CCOCC2)o1)C(=O)Nc1ccccc1 11.7%
COCCNC(=O)/C(C#N)=C/c1ccc(C)o1 23.4%
N#C/C(=C\c1ccc(N2CCOCC2)o1)C(=O)NC1CCCCC1 48.6%
CCN1CCN(Cc2ccc(NC(=O)c3cc(NC(=O)C4=NN(c5ccccc5)C(=O)C4)cc(OC)c3)cc2C(F)(F)F)CC1 6.5%
CCn1c(SCC(=O)OCc2ccccc2)nnc1-c1ccco1 4.57%
CCOC(=O)COc1ccccc1/C=C1/NC(=O)NC1=O -4.69%
CCOC(=O)c1c(C)[nH]c(C(=O)OCC(=O)Nc2ccc(OCC)cc2)c1C -8.26%
COc1ccc(C(C)C)cc1S(=O)(=O)n1ccnc1C -18.1%
COC1=Cc2c(ccc3ccc(=O)oc23)OC1(C)C -5.99%
CCC(Sc1nc(-c2ccccc2)cc(=O)[nH]1)C(=O)O (configuration not stated) 10%
CC(Sc1nc(-c2ccccc2)cc(=O)[nH]1)C(=O)O (configuration not stated) 22.4%
COc1cccc(CNC(=O)CN2C(=O)CSc3ccc(S(=O)(=O)N4CCCC4)cc32)c1 1.2%
COc1ccc(C(=O)NCC(=O)OCC(=O)Nc2c(C)n(C)n(-c3ccccc3)c2=O)cc1 5.29%
COc1ccc(CNc2nn[nH]n2)cc1OC 26.5%
c1ccc(COc2ccccc2CNc2nn[nH]n2)cc1 6.74%
COc1ccc(/C=N/NC(=S)N[C@H]2CC3CCC2C3)cc1 (some centres not stated) 3.46%
COc1ccc(C(=O)Nc2nc3cc(OC)c(OC)cc3c(=O)[nH]2)cc1 0.22%
CC1CCC2(CC1)NC(=O)N(CC(=O)N1CCN(S(=O)(=O)c3ccccc3)CC1)C2=O (configuration not stated) 5.42%
CS(=O)(=O)CCC(C(=O)N1CCOCC1)N1C(=O)c2cc(Cl)c(Cl)cc2C1=O (configuration not stated) 6.46%
COc1cccc(Nc2ncnc3ccccc23)c1 13.6%
COc1cccc(Nc2ncnc3c2cnn3C)c1 16.4%
Cc1cccc(Nc2ncnc3ccc(Br)cc23)c1 5.43%
Cc1cccc(Nc2ncnc3ccccc23)c1 19.2%
CCN1C(=O)/C(=C\c2nc3ccccc3c(=O)n2-c2ccccc2)c2ccccc21 -3.98%
CCOC(=O)c1cnc2c(C)c(Cl)ccc2c1Nc1ccc(S(=O)(=O)Nc2ncccn2)cc1 -6.24%
CC(=O)NC(O)C(=O)c1ccco1 (configuration not stated) 3.51%
C=CCn1c(SCC(=O)Nc2c(C)cccc2C)nnc1-c1ccncc1 -1.77%
COc1ccc(C(=O)COC(=O)C2CCC(=O)N2)cc1 (configuration not stated) -3.64%
Cc1ccc2nc(SCCC(=O)O)cc(C)c2c1 43.9%
Nc1nc(-c2ccccc2Br)cs1 -3.14%
Cc1cc(C)nc(Nc2n[nH]c(-c3ccccc3Br)n2)n1 -2.55%
CC(C)CC(C(=O)O)N1C(=O)[C@@H]2[C@H](C1=O)[C@@H]1C[C@H]2C(Br)C1Br (some centres not stated) 42.5%
Cc1[nH]n(-c2ncc(-c3ccccc3)s2)c(=O)c1C(c1ccc(Br)cc1)C(C#N)C#N (configuration not stated) 6.12%
Cc1[nH]n(-c2ncc(-c3ccccc3)s2)c(=O)c1C(c1ccc(Cl)cc1)C(C#N)C#N (configuration not stated) 21.9%
O=C(COC(=O)Cc1c[nH]c2ccccc12)Nc1ccccc1 0.86%
CC(C)(C)c1ccc(C(=O)C2CCCN(C(=O)C3CCOCC3)C2)cc1 (configuration not stated) -15.1%
O=C(CN1CCC(n2nnc3cc(C(F)(F)F)ccc32)CC1)N1CCc2ccccc21 10.6%
Cc1ccc(CSCCNC(=O)CN2C(=O)c3ccccc3S2(=O)=O)cc1 46.9%
CC(C)(C)SCCNC(=O)CN1C(=O)c2ccccc2S1(=O)=O 32.2%
Cc1ccc(SCCNC(=O)CN2C(=O)c3ccccc3S2(=O)=O)cc1 54.1%
O=C(CN1C(=O)c2ccccc2S1(=O)=O)NCCC1=CCCCC1 43.9%
O=C(CN1C(=O)c2ccccc2S1(=O)=O)Nc1ccccc1C(=O)NCc1ccco1 23.5%
COc1ccc(CCNC(=O)CN2C(=O)c3ccccc3S2(=O)=O)cc1 34.7%
Cc1ccc(N(C(C)C(=O)O)S(=O)(=O)c2c(C)[nH]c(=O)[nH]c2=O)cc1 (configuration not stated) 3.87%
c1ccc(Cn2nnc3c(N4CCc5ccccc54)ncnc32)cc1 -4.35%
CCCNC(=O)NS(=O)(=O)c1cnccc1Sc1ccc(Cl)c(Cl)c1 9.08%
Cc1ccc(NC(=O)Cn2cccc2C2=NC(c3ccccc3)CO2)cc1C (configuration not stated) -6.31%
COC(=O)CSc1nc2cc3c(cc2cc1C)OCO3 -14.1%
Cc1c(Br)ccc(NC(=O)CCN2C(=O)C3C4CCC(C4)C3C2=O)c1C (configuration not stated) 15.8%
Cc1cc(NC(=O)CCN2C(=O)C3C4CCC(C4)C3C2=O)cc(C)c1Br (configuration not stated) 3.99%
O=C(NCc1ccccn1)C(=O)N/N=C/c1ccc2c(c1)OCO2 9.75%
COc1ccc(C2CC(=O)c3sc(NC(C)=O)nc3C2)cc1 (configuration not stated) -0.56%
Nc1nc2c(s1)CC(c1ccccc1)CC2 (configuration not stated) 18.1%
Nc1nc2c(s1)C(=O)CCC2 12.6%
COc1ccc(Nc2ncc3c(n2)CC(c2ccc(OC)cc2)CC3=O)cc1 (configuration not stated) 0.52%
